VDR inhibitor – Inhibitors of the vitamin D receptor (VDR): qHTS | Vitamin D3 receptor (Homo sapiens), P11473 | 400,000 tested, 0.93% active | Potency, µM, most hits filed as inhibitors | VDR-SRC2-3 peptide fluorescence polarization, 2 h
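Fluorescence polarization assay of small-molecule disruption of VDR binding to coregulator peptide SRC2-3. Compounds and controls pin-transferred, then read after 2 h incubation at ambient room temperature.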
TrxR1 substrate – qHTS Assay for Substrates of Mammalian Selenoprotein Thioredoxin Reductase 1 (TrxR1): qHTS; purified TrxR1 substrate turnover, NADPH consumption readout; Potency, µM (doses to about 114 µM); 390,000 tested, 0.01% active; AID 588456, 2011; note: nearly all actives have a fitted effect of over 50% in size
Target sequence (O89049 whole entry, looked up): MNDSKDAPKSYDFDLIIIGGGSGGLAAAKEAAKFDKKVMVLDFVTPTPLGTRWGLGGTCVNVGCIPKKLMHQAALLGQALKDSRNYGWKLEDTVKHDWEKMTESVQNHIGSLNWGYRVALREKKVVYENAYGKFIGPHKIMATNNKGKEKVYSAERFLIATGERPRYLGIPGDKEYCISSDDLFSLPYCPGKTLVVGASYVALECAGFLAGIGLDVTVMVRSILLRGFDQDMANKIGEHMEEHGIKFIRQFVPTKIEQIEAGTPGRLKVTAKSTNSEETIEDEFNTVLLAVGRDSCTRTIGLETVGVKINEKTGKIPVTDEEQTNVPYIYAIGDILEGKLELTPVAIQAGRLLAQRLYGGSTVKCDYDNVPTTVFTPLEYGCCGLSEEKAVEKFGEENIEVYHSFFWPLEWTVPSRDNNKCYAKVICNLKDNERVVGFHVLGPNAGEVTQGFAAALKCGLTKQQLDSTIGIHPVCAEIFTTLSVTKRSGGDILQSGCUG
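Rat TrxR1, dispensed at 90 nM, was prereduced with 400 uM NADPH (final) for 5 min at ~22 deg C, then incubated with compound 15 min before 400 uM selenite. A first-read NADPH fluorescence drop versus no-compound background flagged substrates.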
TrxR1 inh – qHTS Assay for Inhibitors of Mammalian Selenoprotein Thioredoxin Reductase 1 (TrxR1): qHTS; Thioredoxin reductase 1, cytoplasmic (Rattus norvegicus), O89049; recombinant rTrxR1, NADPH fluorescence consumption, selenite substrate; Potency, µM (highest dose often 114 µM), actives largely listed as inhibitors; 390,000 tested, 1% active; AID 588453, 2011; note: nearly all actives have a fitted effect of over 65% in size
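Rat TrxR1 (90 nM in the dispensed reagent) was pre-reduced with 400 uM NADPH for 5 min at room temperature, then incubated with compound for 15 min. After 400 uM selenite was added, NADPH fluorescence (Ex 340/Em 450 nm) was followed for 8 min.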
Vif-APOBEC3F blk – qHTS for Inhibitors of Vif-A3F Interactions: qHTS | HeLa A3F-eYFP + Vif (tagged APOBEC3F with the HIV-1 protein that degrades it), YFP fluorescence increase | Potency, µM (doses to about 46.1 µM) | 390,000 tested, 0.2% active | AID 602313, 2012; note: nearly all actives have a fitted effect of over 65% in size
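Fluorescence increase (Ex 488/Em 500-530) after overnight compound treatment at 37 deg C flags inhibition of Vif-driven A3F-eYFP loss in stable HeLa A3F-eYFP/Vif cells seeded overnight beforehand.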
Vif-A3G inh – qHTS for Inhibitors of Vif-A3G Interactions: qHTS. HeLa A3G-eYFP + Vif (tagged APOBEC3G with the HIV-1 protein that degrades it), YFP fluorescence, overnight. 410,000 tested, 0.076% active. Potency, µM (top dose mostly 46.1 µM), usual class: inhibitors. AID 602310, 2012; note: nearly all actives have a fitted effect of over 60% in size
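HeLa cells stably expressing Vif and C-terminally eYFP-tagged A3G, seeded overnight at 37 deg C, then exposed to compound by pintool overnight at 37 deg C. Rise in yellow fluorescence (Ex 488/Em 500-530, Acumen) marks blocked Vif-driven A3G degradation.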
Hits are given with their value; – = inactive; ? = inconclusive; · = no result shown; ! = a repeat was not active; [ ] = another dose, or the depositor's remark. Rows were chosen to be rich in hits. Some 1.8% of all compounds tested hit in one or more screens of this group. Calls come from the whole dose curve; as a rule, active = well fitted curve in the direction sought with a large enough effect; inconclusive = small, poorly fitted or top-dose-only effect, or another doubt; inactive = no such curve, though single readings can be large; an effect the other way counts as inactive or inconclusive.

SMILES	VDR inhibitor	TrxR1 substrate	TrxR1 inh	Vif-APOBEC3F blk	Vif-A3G inh
O=C(NC(=S)N1CCN(c2ccccn2)CC1)c1ccccc1	–	–	–	22.4µM	–
CCN(CC)c1ccc(NC(=S)NC(=O)C2CCC2)cc1	–	–	45µM	?	–
CCC1CCCCN1S(=O)(=O)c1ccc2c(c1)CCN2C(=O)C1CCC1 (centres undefined)	–	–	–	–	–
COc1cc2c(cc1OC)C(CCc1ccccc1)=NCC2	–	–	89µM	–	–
O=C(O)c1cc(N2C(=O)C=CC2=O)cc(N2C(=O)C=CC2=O)c1	?	–	0.22µM	–	–
Cc1ccccc1NC(=S)NC(=O)/C=C/c1ccco1	?	–	16µM	?	–
CCCCn1c(-c2ccc(OC)cc2)nc2c(=O)n(C)c(=O)[nH]c21	50µM	–	–	–	–
O=C(C[N+]1(CCO)CCOCC1)c1ccc(F)c2ccccc12	·	–[0.0914 µM]	–	·	–
Cc1ccc(C)c(C(=O)CSc2n[nH]c(C)n2)c1	?	–	35.5µM	–	–
COc1ccc(Nc2nc3ccccc3nc2NS(=O)(=O)c2cccs2)cc1	–	–	–	–	–
O=[N+]([O-])c1ccc(S(=O)(=O)CC(CN2CCCCC2)N2CCCCC2)cc1 (centres undefined)	–	–	2.51µM	–	–
O=C(O)C#CC(=O)O	·	–	–	·	–
O/N=C1\CCC\C1=C/c1ccco1	–	–	?	–	–
CCNc1nc(C#N)nc(NCC)n1	–	–[0.0914 µM]	–	·	–
O=S(=O)(c1ccc2c(c1)OCO2)N1CCN(c2nc(-c3cccs3)nc3ccccc23)CC1	–	–	–	·	·
O=C(O)c1ccccc1Nc1ccc(CCc2ccc(Cl)c(Cl)c2)cc1	35µM	·	·	·	·
CCOC(=O)NC1(NC(C)C)Oc2ccccc2O1	–	–	–	–	–
COC(=O)C(=Cc1cc(Br)c(OC)c(Br)c1)C(=O)OC	8.9µM	·	·	·	·
N#C/C(=C/c1ccc(N2CCOCC2)o1)c1ccc(Cl)cc1	?	–	3.2µM	?	7.1µM
CC(=O)N1CCc2cc(C(=O)CN3CCC(C)CC3)ccc21	–	–	?	–	–
C=CCOc1ccccc1CN(C(=O)CCl)c1ccc2c(c1)OCO2	?	–	20µM	–	–
O=[N+]([O-])c1ccc(/C=N/N=C/c2ccc([N+](=O)[O-])o2)o1	–	–	2.5µM	–	?
O=C(NCCN1CCN(Cc2ccccc2)CC1)C1c2ccccc2C(=O)N2CCc3ccccc3C12 (centres undefined)	–	–	–	–	–
Oc1ccc(F)c2cccnc12	40µM	–	–	–	?
CCOC(=O)N1CCN(c2ccc([N+](=O)[O-])cc2)CC1	–	–	–	–	–
SMILES	VDR inhibitor	TrxR1 substrate	TrxR1 inh	Vif-APOBEC3F blk	Vif-A3G inh
C/C=C\C=C/C(=O)Nc1cccc(C2=NOC3(C2)C[C@@H](C(N)=O)N(C(=O)C2(C)CC2)C3)c1 (some centres undefined)	?	–	28.2µM	–	–
COc1ccc(-n2nc3c(N4CCCC(C(=O)NCCc5ccccc5C)C4)nnc(C)c3c2C)cc1 (centres undefined)	–	–	–	22.4µM	?
O=C1C=CC(O)(c2cc(=O)c3c(O)cc(O)cc3o2)C=C1	31.6µM	–	?	–	?
O=C(Cc1ccc(F)cc1)NCC1CCCO1 (centres undefined)	–	–	–	–	–
O=C(/C=C/c1ccccc1)N1CCOCC1	–	–	–	–	–
Cc1ccc(Nc2nc3ccccc3nc2Nc2c(C)n(C)n(-c3ccccc3)c2=O)cc1	–	–	?	–	–
O=C(Cc1ccc(Cl)cc1)NO	·	–	–	·	·
COc1cccc(NC(=O)CSc2nc3c(oc4ccccc43)c(=O)n2Cc2ccco2)c1	–	–	–	–	–
Cc1cnc2ccc(I)cc2c1/C=C/c1ccc(N(C)C)cc1	·	–	–	·	–
CCOC(=O)Cc1ccc(NC(=O)N(Cc2ccc(OC)cc2)C2CCN(C(C)=O)CC2)cc1	–	–	–	–	–
CCN(CC)CCC=C(c1cccs1)c1cccs1	–	–	22µM	?	–
CCC(=O)OCCNc1cc(Sc2nc3ccccc3[nH]2)c2nonc2c1[N+](=O)[O-]	?	–	0.28µM	?	–
O=C(C1CCCCC1)N(CCN1CCN(c2ccccc2CO)CC1)c1ccccn1	–	·	·	·	·
Cc1nc(C(Cl)(Cl)Cl)nc2[nH]ccc(=O)c12	18µM	–	–	–	–
Cc1ccc(-n2c(N)c(C(N)=O)sc2=S)c(C)c1	89µM	–	–	–	–
C1=C(c2ccccc2)CCN(c2nc3ccccc3n3cnnc23)C1	–	–	3.98µM	–	–
O=C(Cn1cc(SCc2ccc(F)cc2)c2ccccc21)N1CCCCC1	–	–	–	–	–
COc1ccc(/C=N\Nc2ccc([N+](=O)[O-])cc2[N+](=O)[O-])c(C(=O)O)c1OC	–	–	50.1µM	–	–
Cc1cccc(NC(=O)CSc2nccn2Cc2ccc(F)cc2)c1C	–	–	–	–	–
CCc1ccc(-n2nc3cc(C)c(NC(=O)c4cc(Cl)ccc4OC)cc3n2)cc1	–	–[11.4 µM]	–	–	–
CCN(Cc1ccccc1)Cc1c(O)ccc2oc(C)c(C(=O)Nc3ccccc3C)c12	–	–	–	–	–
COc1ccc(Cl)cc1C=CC=NNS(=O)(=O)c1ccc(C)cc1	–	–[11.4 µM]	–[11.4 µM]	–	–
Cc1ccc(S(=O)(=O)N/N=C\c2ccc([N+](=O)[O-])o2)cc1	–	–	?	–	–
CC(=O)NCCNc1nc(-c2ccccc2C)nc2ccccc12	–	·	·	·	·
COC(=O)NCC12CC3CC(C1)CC(CNC(=O)OC)(C3)C2	–	–	35µM	–	–
COc1cccc(NC2=CC(c3ccc(C(C)C)cc3)N(c3cccc(OC)c3)C2=O)c1 (centres undefined)	20µM	–[11.4 µM]	–	–	–
CCCOc1ccc(C2c3c(-c4ccccc4O)n[nH]c3C(=O)N2CCc2ccccc2)cc1OCC (centres undefined)	–	–	–	–	?
C[C@]12CCC(=O)C=C1CC[C@@H]1[C@H]2[C@@H](O)C[C@@]2(C)[C@H]1CC[C@]2(O)C(=O)CO	–	·	·	·	·
CCN1/C(=C/C=C/c2sc3ccccc3[n+]2CC)Sc2ccccc21	7.94µM!	–	–	–	–
COc1ccc(N(C(=O)c2ccco2)C(C(=O)NC2CCCCC2)c2cccs2)cc1OC (centres undefined)	–	–	–	–	–
